# DT40 TDP1 CPT: qHTS for Inhibitors of human tyrosyl-DNA phosphodiesterase 1 (TDP1): qHTS in cells in presence of CPT | Potency, µM (doses to about 46.2 µM), inactives show at the highest dose activity change, negative = growth inhibition, most hits filed as inhibitors | chicken DT40 Tdp1-/-;hTDP1 cells + 20 nM CPT, ATP luminescence, 48 h | 420,000 compounds, 12% hits | AID 686979, 2013; also: nearly all actives have a fitted effect of over 55% in size
#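 Chicken DT40 Tdp1-/- cells stably complemented with human TDP1 were seeded at 400 cells/well in medium containing 20 nM camptothecin, exposed to pin-transferred compounds, and grown at 37 °C for at least 48 hr. Viability was read as ATP luminescence.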
# TDP1 inh: qHTS Assay for Inhibitors of Tyrosyl-DNA Phosphodiesterase (TDP1) | Potency, µM (series often up to 130 µM), for inactives: top-dose activity change, negative = inhibition, most hits filed as inhibitors | Tyrosyl-DNA phosphodiesterase 1 (Homo sapiens), Q9NUW8 | 350,000 compounds, 0.28% hits | recombinant TDP1, AlphaScreen DNA substrate cleavage; also: nearly all actives have a fitted effect of over 40% in size
#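 Steps: enzyme plus compound, 15 min RT; add biotin/phosphotyrosine-FITC oligonucleotide (15 nM final), react 5 min; add donor/acceptor beads (10 ug/ml final), 10 min; read AlphaScreen. Tdp1 at 1 nM final.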
# DT40 TDP1 no CPT: qHTS for Inhibitors of human tyrosyl-DNA phosphodiesterase 1 (TDP1): qHTS in cells in absence of CPT | DT40 Tdp1-/- hTDP1 cells, no CPT, ATP luminescence, 48 h | Potency, µM (doses to about 46.2 µM), for inactives: top-dose activity change, negative = growth inhibition, usual class: inhibitors | 420,000 compounds, 15% hits | AID 686978, 2013; also: nearly all actives have a fitted effect of over 55% in size
#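 DT40 Tdp1-/-;hTDP1 cells, no CPT (DMSO vehicle only), 400 cells/well; compounds pin-transferred; ≥48 hr, 37 °C; CellTiter-Glo 30 min RT dark, luminescence read.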
# Gal4-VP16 FLuc: VP16 counterscreen qHTS for inhibitors of ROR gamma transcriptional activity | Drosophila S2 Gal4-VP16 UAS-luciferase, luminescence, 20 h | Potency, µM (doses to about 53.6 µM), for inactives: top-dose activity, negative = inhibition, actives largely listed as inhibitors | 310,000 compounds, 3.5% hits | AID 2546, 2010;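 also: Gal4-VP16 expression switched on by copper sulfate through the metallothionein promoter; nearly all actives have a fitted effect of over 50% in size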
# RORg inh: qHTS for inhibitors of ROR gamma transcriptional activity; 310,000 compounds, 5.4% hits; Potency, µM (highest dose often 53.6 µM), for the others: top-dose activity change, negative = inhibition, most hits filed as inhibitors; Drosophila S2 Gal4-RORgamma UAS-luciferase reporter, 20 h; Nuclear receptor ROR-gamma (Mus musculus), P51450; also: nearly all actives have a fitted effect of over 60% in size
# Target sequence (P51450 whole entry, looked up, the tested form may be a part): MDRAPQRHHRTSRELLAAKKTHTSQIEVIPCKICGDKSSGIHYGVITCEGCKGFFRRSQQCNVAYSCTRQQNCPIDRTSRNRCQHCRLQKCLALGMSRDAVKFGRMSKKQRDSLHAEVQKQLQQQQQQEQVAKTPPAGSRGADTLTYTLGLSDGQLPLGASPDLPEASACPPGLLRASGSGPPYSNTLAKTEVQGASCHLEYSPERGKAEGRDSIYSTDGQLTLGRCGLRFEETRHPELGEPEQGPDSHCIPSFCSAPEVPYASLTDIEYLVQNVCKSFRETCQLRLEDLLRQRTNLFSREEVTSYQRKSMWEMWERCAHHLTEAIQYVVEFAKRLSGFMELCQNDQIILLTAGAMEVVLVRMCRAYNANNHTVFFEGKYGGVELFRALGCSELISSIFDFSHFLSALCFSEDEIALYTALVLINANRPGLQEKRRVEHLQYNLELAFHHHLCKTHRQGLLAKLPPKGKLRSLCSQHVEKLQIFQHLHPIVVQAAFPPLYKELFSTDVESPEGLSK
#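 Using a luciferase readout, inhibitors were identified by reduced reporter activity in Drosophila cells coexpressing a copper-inducible Gal4–ROR gamma fusion and UAS-driven Photinus luciferase, incubated 20 hr after 700 uM copper sulfate.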
# Active calls of the source: *; ? = inconclusive; . = no result given; [ ] = dose if it differs, or a comment. Hits are enriched below; roughly 19% of the tested compounds scored in any of these assays. Calls follow the shape of the dose curve; as a rule, active = well fitted curve in the direction sought with a large enough effect; inconclusive = small, poorly fitted or top-dose-only effect, or another doubt; inactive = no such curve, though single readings can be large; an effect the other way counts as inactive or inconclusive. % is scaled to controls: 0 for no effect and ±100 for the full control effect; potency is read from the fitted curve at half-maximal effect.
SMILES,DT40 TDP1 CPT,TDP1 inh,DT40 TDP1 no CPT,Gal4-VP16 FLuc,RORg inh
CCCS(=O)(=O)N1CCN(Cc2ccc([N+](=O)[O-])cc2)CC1,-8%,-1%,?,5%,16%
O=C(NCCN1C(=O)S/C(=C\c2ccc(F)cc2)C1=O)C1CCN(S(=O)(=O)c2cccs2)CC1,12µM*,-4%,10µM*,?,?
CCCc1nc2cc(C)c(Br)c(C)n2c1Cc1ccccc1OC,26µM*,.,15µM*,.,.
CCOC(=O)Cn1c(=O)c2c(nc(N3CCCCC3)n2Cc2ccccc2)n(C)c1=O,21µM*,-2%,15µM*,-1%,37%
CCn1cc(C(=O)O)c(=O)c2cc(F)c(N3CCN(C(=S)NC(=O)c4ccccc4Cl)CC3)cc21,?,4%,?,7%,-31%
CC(C)C[C@H](NC(=O)c1nc[nH]c1C(=O)NCC(=O)OCc1ccccc1)C(=O)OCc1ccccc1,?,.,?,?,-24%
O=C(OCc1cn([C@H]2CN(C(=O)c3cccs3)[C@@H](c3ccc(Cl)cc3)C[C@@H]2O)nn1)c1ccccc1,23µM*,.,?,.,.
CCCSc1ccc([C@@H]2[C@H]3C(=O)N(CC)C(=O)[C@H]3[C@]3(C(=O)OC)CCCCN23)cc1OC,?,0%,?,.,.
Cc1ccc(NC(=O)CSc2n[nH]c(-c3ccco3)n2)cc1,0%,11%,-9%,27%,17%
COc1ccc(OC)c(S(=O)(=O)Nc2ccc(C(C)=O)cc2)c1,11µM*,3%,18µM*,1%,14%
Cc1ccc(C)c(OCCn2c(CCNC(=O)C3CCCCC3)nc3ccccc32)c1,.,-3%,.,.,.
Cc1ccc(F)cc1CNC(=O)c1cc(COc2ccc3ncccc3c2)on1,4.1µM*,3%,10µM*,11µM*,?
CCN(CC)S(=O)(=O)c1ccc(NC(=S)NC(=O)C2CCC2)cc1,18µM*,2%,?,.,.
CN(C)C(CNC(=O)Nc1cccc(Cl)c1)c1cccnc1 (stereo unspecified),-3%,0%,-7%,4%,11%
Nc1ccn(CCCN2CCN(C(=O)C3CC3)CC2)c(=O)n1,-2%,.,0%,.,.
CCOC(=O)[C@@H]1[C@H]2COc3cc(OC)ccc3[C@H]2N2C(=O)N(c3cccc(C)c3)C(=O)[C@]12C,?,1%,-22%,.,.
CN(CC(=O)Nc1ccc(Cl)c(Cl)c1)CC(=O)Nc1ccc2c(c1)OCO2,?,2%,4%,.,.
O=C(/C=C/c1ccc(F)cc1)NC(=S)N1CCN(Cc2ccccc2)CC1,?,.,?,7.1µM*,2.5µM*
Fc1ccc(C(c2nnnn2C2CCCC2)N2CCc3ccccc32)cc1 (stereo unspecified),?,3%,23µM*,7%,2%
Cc1ccccc1NC(=S)N1CCCN(Cc2ccc(F)cc2)C1,-2%,5%,-9%,-20%[10 µM],29%
Cc1ccc(CNC(=O)c2cc3c(C)nc4ccccc4c3o2)cc1,9.2µM*,5%,7.3µM*,18µM*,41%
CCOc1ccc(S(=O)(=O)N2CCN(C(=O)c3ccc(C)c(S(=O)(=O)N4CCOCC4)c3)CC2)cc1,26µM*,-4%,18µM*,.,.
O=C(CSc1nnc(-c2ccccc2O)o1)Oc1ccc(OCc2ccccc2)cc1,13µM*,1%,13µM*,28%,-22%
COc1cccc(OC)c1C(=O)N1CCN(C(=O)c2ccc(-c3ccccc3)cc2)CC1,?,5%,-17%,8%,-1%
Nc1nonc1-n1nnc(C(=O)N/N=C/c2ccc(F)cc2)c1-c1cccs1,-9%,1%,?,-8%,-2%
SMILES,DT40 TDP1 CPT,TDP1 inh,DT40 TDP1 no CPT,Gal4-VP16 FLuc,RORg inh
CC1Cc2ccccc2N1C(=S)NC(=O)C1(C)CC1(Cl)Cl (stereo unspecified),?,4%,?,2.2µM*,0.63µM*
COC(C)(C)CCCC(C)C/C=C/C(C)=C/C(=O)O (stereo unspecified),-6%,1%,-23%,-1%,25%
CCN(CC)c1cc(C)c2cc(NC(=O)c3cccs3)ccc2n1,16µM*,6%,23µM*,-1%,14%
CCn1c(SCc2ccccc2Cl)nc(=O)c2c(C(=O)OC)cc(C3CC3)nc21,12µM*,5%,16µM*,.,.
COc1ccccc1CNC(=O)c1cccc(S(=O)(=O)N2CCN(C)CC2)c1,4%,4%,-4%,5%,11%
CNC(=O)CC1C(=O)N(c2ccc(OC)cc2)C(=S)N1NC(=O)c1cccc(F)c1 (stereo unspecified),1%,0%,-1%,?,7.1µM*
CC(C)CC(NC(=O)OCc1ccccc1)C(=O)NC(Cc1ccccc1)C(=O)CCl (stereo unspecified),4.6µM*,.,2.9µM*,.,.
CC(C)(C)NS(=O)(=O)c1ccc(OCC(=O)NCc2ccco2)cc1,5%,3%,5%,-1%,5%
Cc1ccc(Cl)cc1Nc1nn2c(=O)c3ccc(C(=O)NC4CCCCC4)cc3nc2s1,-19%,3%,-28%,.,.
CCSc1ncc(Cl)c(C(=O)N(Cc2ccc(N(C)C)cc2)C2CCS(=O)(=O)C2)n1 (stereo unspecified),?,4%,-21%,-2%,-7%
COc1ccc(CCNC(=O)C/C(C)=N/NC(=O)C2CCCCC2)cc1OC,-3%,0%,-14%,?,-12%
CCCCCCn1c(=O)c(F)cn(Cc2ccc(OC)c([N+](=O)[O-])c2)c1=O,-14%,0%,?,-14%,21%
O=C(c1ccncc1)N1CCN(S(=O)(=O)c2ccc3ccccc3c2)CC1,-17%,.,-18%,-6%,34%
Cc1cccc(OCC(=O)Nc2ccc(S(=O)(=O)Nc3onc(C)c3C)cc2)c1C,-3%,-2%,?,-9%,10%
O=C(Nc1cccc(F)c1)Nc1ccccn1,-16%,3%,-1%,29%,?
CC(C)(C)c1ccc(S(=O)(=O)Nc2ccc(Cc3ccncc3)cc2)cc1,?,11%,16µM*,?,?
CN(C)S(=O)(=O)c1cccc(NC(=S)N/N=C/c2ccc(O)c(O)c2O)c1,?,.,16µM*,-20%,?
O=C(NCCc1ccccc1)C1Cc2c(-c3ccccc3Oc3ccccc3)ccnc2O1 (stereo unspecified),16µM*,.,?,.,.
C/C=C(\C)C(=O)OC1[C@@H]2C=C3C4CC(=O)OC(c5ccoc5)[C@]4(C)CCC3[C@@](C)(C2=O)C(C(O)C(=O)OC)C1(C)C (stereo partly specified),11%,7%[56.1 µM],-3%,0%,1%
Cc1ccc2nc(Cl)c3cc(C(=O)NCCCN(C)Cc4ccccc4)sc3c2c1,?,1%,10µM*,.,.
O=S(=O)(NCC(c1ccco1)N1CCOCC1)c1ccc(F)cc1 (stereo unspecified),-12%,5%,-10%,.,.
O=c1[nH]nc(SCc2ccccc2)n1C1CC2C=CC1C2 (stereo unspecified),-2%,4%,-20%,-4%,12%
C=CCn1c(O)c(N=Nc2nc3ccccc3c(=O)n2-c2ccccc2)c2ccccc21,-30%,0%,12µM*,-24%,?
